Assay results from PubChem BioAssay (NCI).
Compounds without any hit were thinned out: in the full panel of roughly 83,000, 20% have a hit.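 Single-dose data. Exposure time 48 hours. Values below 10 considered active.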 Unmarked numbers belong to inactive results. Active and inactive are the calls of the source.

How the values were obtained:
Experiment in all cases: NCI-60 one-dose screen, 48 h (100 = growth as untreated, 0 = no growth, -100 = all killed)
Settings in all cases: 10 µM unless noted
DU-145 prostate = test system: DU-145 prostate
K-562 leukemia = test system: K-562 leukemia
MALME-3M melanoma = test system: MALME-3M melanoma
MDA-MB-231 breast = test system: MDA-MB-231 breast
RXF 393 renal = test system: RXF 393 renal
SF-268 CNS = test system: SF-268 CNS
SF-295 CNS = test system: SF-295 CNS
SF-539 CNS = test system: SF-539 CNS
UACC-257 melanoma = test system: UACC-257 melanoma
M14 melanoma = test system: M14 melanoma
HCT-15 colon = test system: HCT-15 colon
HT29 colon = test system: HT29 colon
SNB-19 CNS = test system: SNB-19 CNS
U251 CNS = test system: U251 CNS
SK-MEL-5 melanoma = test system: SK-MEL-5 melanoma
UACC-62 melanoma = test system: UACC-62 melanoma
LOX IMVI melanoma = test system: LOX IMVI melanoma
SK-MEL-28 melanoma = test system: SK-MEL-28 melanoma
PC-3 prostate = test system: PC-3 prostate

Compound | growth (DU-145 prostate) | growth (K-562 leukemia) | growth (MALME-3M melanoma) | growth (MDA-MB-231 breast) | growth (RXF 393 renal) | growth (SF-268 CNS) | growth (SF-295 CNS) | growth (SF-539 CNS) | growth (UACC-257 melanoma) | growth (M14 melanoma) | growth (HCT-15 colon) | growth (HT29 colon) | growth (SNB-19 CNS) [%] | growth (U251 CNS) | growth (SK-MEL-5 melanoma) | growth (UACC-62 melanoma) | growth (LOX IMVI melanoma) | growth (SK-MEL-28 melanoma) | growth (PC-3 prostate)
O=C(NS(=O)(=O)c1ccccc1)n1cc(-c2ccncc2)c(-c2ccc(Cl)c(O)c2)n1 | 104% | 88.9% | 27.6% | 112% | 107% | 97.7% | 107% | 97.6% | 91.6% | 34.2% | 103% | 100% | 111 | 110% | 100% | 59% | 79.9% | 63% | 
CCOC(=O)c1c(/N=C2\SC(=O)/C(=C\C(=O)OC)N2NC)sc2c1CCN(C(=O)OCC)C2 | 101% | 99.9% | 101% | 100% | 106% | 96.2% | 98.7% | 96.9% | 101% | 91.7% | 95.9% | 99% | 99.2 | 101% |  | 97.7% | 94.2% | 101% | 94.8%
C=C1C(=O)O[C@@H]2[C@@H]3O[C@@](C)(CC/C=C(\C)CCC[C@@H]2C)[C@H](O)C[C@@H]13 | 50.1% | 18.6% | 55.2% | 68.2% | 27% | 67.9% | 81.8% | 58.3% | 67.9% | -1.2% (active) | 38.9% | 32.3% | 84.3 | 56.4% |  | 17.2% | 44% | 80.5% | 39.8%
COc1ccc(/C=C2\Oc3cc(OCCCN4CCCC4)ccc3C2=O)c(OC)c1 | 71.2% | -30.4% (active) | 106% | 78.8% | 77.3% | 87.3% | 99.8% | 51.6% | 103% | 67.7% | 17.8% | 10.2% | 74.4 | 54.4% |  | 99.3% | -27.7% (active) | 105% | 66.8%
O=C(CN1CCN(c2cc3c(cc2F)c(=O)c(C(=O)N/N=C/c2ccccc2O)cn3C2CC2)CC1)N/N=C\c1ccccc1O | 21.2% | 8.3% (active) | 22.3% | 25.3% | 27.9% | 16.6% | 21.5% | 11.1% | 20% | -27.6% (active) | 18.4% | 39.2% | 29.9 | 24.8% | -47.5% (active) | 0.0993% (active) | 2.01% (active) | 20.7% | 
O=C(Nc1ccncc1)C(=O)c1cn(S(=O)(=O)c2ccc(Br)cc2)c2ccccc12 | 62.6% | 26.5% | 49.6% | 43% | 60.1% | 52.2% | 29.6% | 43.8% | 69.4% | 31.6% | 31% | 11.6% | 64.6 | 42.7% | 14.5% | 38.3% | 41.6% | 60.6% | 
Cc1ccc(-c2nc(C#N)c(S(=O)(=O)n3nc(-c4ccccc4)cc3N)o2)cc1 | 105% | 13.3% | -34.9% (active) | 89% | 85% | 101% | 104% | 97% | 92.1% | 83% | 67.6% | 56% | 93.7 | 96.7% |  | 94.3% | 28% | 108% | 101%
COc1ccc(Nc2nn3c(-c4ccccc4)cc(-c4ccccc4)nc3c2C(N)=O)c(OC)c1 | 38.2% | 58.1% | 44.7% | 29.3% | 84.7% | 53.4% | 37.5% | 13.4% | 62.4% | 51.3% | 70.5% | 41.9% | 58.2 | 18.6% |  | 40.7% | 54.6% | 71% | 44.6%
COc1ccc(Nc2[nH]n3c(=O)cc(C)nc3c2C(N)=O)c(OC)c1 | 112% | 101% | 126% | 84.9% | 98.1% | 97.8% | 102% | 91.2% | 85.1% | 106% | 102% | 92.2% | 96 | 94.1% |  | 84% | 95.6% | 109% | 99.7%
COc1ccc(-c2ccc(-c3ccc(C(=N)N)s3)s2)cc1Cl | 0.775% (active) | -37.4% (active) | 64.3% | -42.3% (active) | -87.5% (active) | 76.8% | 10.8% | 65.7% | 106% | 97.2% | -76% (active) | -84% (active) | 35.2 | -86.2% (active) |  | -92.1% (active) |  | 90.1% | -92% (active)
CCN1C(=O)N(CC)C2C1NN=c1s/c(=C\c3cccnc3)c(=O)n12 (stereo not given) | 17% | 9.64% (active) | 61.8% | 46.5% | 0.531% (active) | 49.4% | 11.9% | -13.3% (active) | 68% | 0.469% (active) | 18.9% | 8.17% (active) | 29.2 | 19.1% |  | 30.7% | 46% | 51.8% | 21.3%
CCN(CC)CCC(CNc1ccnc2cc(Cl)ccc12)c1ccc(Cl)cc1 (stereo not given) | 67.7% | -53.9% (active) | -83.1% (active) | -32.1% (active) | -90.4% (active) | -8.09% (active) | -75.4% (active) | -78.2% (active) | -79.4% (active) | -80.2% (active) | -9.14% (active) | -4.66% (active) | 10.7 | -61% (active) |  | -74.5% (active) | -1.91% (active) | -91.8% (active) | 36.9%
O=C(NNC(=S)Nc1ccccc1)c1cc2ccc1CCc1ccc(cc1)CC2 | 77.5% | 43.4% | 74.8% | 77.2% | 83.7% | 76.6% | 49.5% | 82.9% | 85.8% | 56% | 40.2% | 76.1% | 56.9 | 49.3% |  | 55.9% | 59.4% | 73.5% | 57.8%
N[C@H]1CN(C(=O)c2cc3cc(Br)c(F)c(F)c3[nH]2)C[C@@H]1O | 112% | 104% | 101% | 92% | 103% | 88.5% | 104% | 96% | -76.6% (active) | 97.2% | 102% | 103% | 96.6 | 95.9% |  | 93.6% | 89.6% | 106% | 93.6%
Cc1cc(N/N=C/c2nc(-c3ccc(Br)cc3)oc2C)c2cc(Cl)ccc2n1 | 60.7% | -17.6% (active) | 55.6% | 67.2% | 85.5% | 80% | 101% | 98.5% | 95.6% | 40.8% | 37.9% | 13.5% | 60.1 | 13.9% | 92.6% | 82.9% | 20.8% | 60.7% | 
CC(=O)Nc1ccc(/C=C/C(=O)c2ccccc2)cc1 | 86.6% | 36.7% | 120% | 104% | 68.2% | 89.1% | 106% | 96.6% | 89.3% | 97.7% | 91.9% | 83.8% | 77.7 | 74.7% |  | 96.6% | 93% | 103% | 66.8%
CCCCCCCC[C@@H](O)CC(=O)N[C@@H](CC(N)=O)C(=O)N[C@@H](CCC(N)=O)C(=O)N[C@@H](CC(=O)c1cc(C)cc(O)c1C(=O)c1c(O)cccc1O)CC(C)C | 54% | 23.8% | 51.3% | 12.1% | -49.5% (active) | 9.65% (active) | 21% | -5.78% (active) | 14.9% | -12.3% (active) | 45.6% | 2.56% (active) | 23.8 | 4.49% (active) |  | 0.947% (active) | 12.5% | 28.5% | 10.8%
